# Experimental data published in the supplement of paper PMC12282887.
# ± gives the standard deviation of the averaged measurements.
# Columns and labels:
# Assay in all cases: promoter activity interaction Z-score (Lux/OD deviation from empty-vector control); higher = stronger promoter induction by the compound
# [1] = system: E. coli BW25113 acrABp lux reporter
# How it was run: (§1)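 Reporter strains of E. coli BW25113 grew at 37°C in 40 µl LB Lennox in 384-well plates. Readings of OD600 and luminescence were taken every 30 min over 12 h, integrated over 0–8 h (wild type) or 1–9 h (deletion strains), and wells below 10% of the median growth value were excluded. Scores are Z-transformed residuals of growth-normalised luminescence from a fit against a control.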
# [2] = system: E. coli BW25113 micFp lux reporter
# How it was run: as §1
# [3] = system: E. coli BW25113 ompFp lux reporter
# How it was run: as §1
# [4] = system: E. coli BW25113 robp lux reporter
# How it was run: as §1
# [5] = system: E. coli BW25113 soxSp lux reporter
# How it was run: as §1
# [6] = system: E. coli BW25113 tolCp lux reporter
# How it was run: as §1
# [7] = 0.011 µg/ml, genetic background: wild type
# [8] = 0.011 µg/ml, genetic background: ΔmarA
# [9] = 0.011 µg/ml, genetic background: Δrob
# [10] = 0.011 µg/ml, genetic background: ΔsoxS
# [11] = 0.023 µg/ml, genetic background: wild type
# [12] = 0.023 µg/ml, genetic background: ΔmarA
# [13] = 0.023 µg/ml, genetic background: Δrob
# [14] = 0.023 µg/ml, genetic background: ΔsoxS
# [15] = 0.046 µg/ml, genetic background: wild type
# [16] = 0.046 µg/ml, genetic background: ΔmarA
# [17] = 0.046 µg/ml, genetic background: Δrob
# [18] = 0.046 µg/ml, genetic background: ΔsoxS
# [19] = 0.091 µg/ml, genetic background: wild type
# [20] = 0.091 µg/ml, genetic background: ΔmarA
# [21] = 0.091 µg/ml, genetic background: Δrob
# [22] = 0.091 µg/ml, genetic background: ΔsoxS
smiles,measurement,setting,value
C[C@@H]1O[C@@H]1P(=O)(O)O [Fosfomycin],promoter activity interaction Z-score,[1]; [7],-0.0514 ± 0.17
same,promoter activity interaction Z-score,[1]; [8],0.0429 ± 0.25
same,promoter activity interaction Z-score,[1]; [9],0.201 ± 0.24
same,promoter activity interaction Z-score,[1]; [10],-0.0843 ± 0.31
same,promoter activity interaction Z-score,[1]; [11],0.134 ± 0.25
same,promoter activity interaction Z-score,[1]; [12],0.445 ± 0.43
same,promoter activity interaction Z-score,[1]; [13],0.174 ± 0.14
same,promoter activity interaction Z-score,[1]; [14],-0.242 ± 0.29
same,promoter activity interaction Z-score,[1]; [15],-0.142 ± 0.12
same,promoter activity interaction Z-score,[1]; [16],-0.284 ± 0.14
same,promoter activity interaction Z-score,[1]; [17],0.229 ± 0.37
same,promoter activity interaction Z-score,[1]; [18],0.118 ± 0.17
same,promoter activity interaction Z-score,[1]; [19],1.76 ± 0.8
same,promoter activity interaction Z-score,[1]; [20],2.58 ± 0.66
same,promoter activity interaction Z-score,[1]; [21],1.15 ± 0.18
same,promoter activity interaction Z-score,[1]; [22],0.198 ± 1.3
same,promoter activity interaction Z-score,[2]; [7],-0.227 ± 0.25
same,promoter activity interaction Z-score,[2]; [8],0.053 ± 0.061
same,promoter activity interaction Z-score,[2]; [9],-0.0521 ± 0.036
same,promoter activity interaction Z-score,[2]; [10],-0.3 ± 0.065
same,promoter activity interaction Z-score,[2]; [11],-0.0683 ± 0.18
same,promoter activity interaction Z-score,[2]; [12],0.0385 ± 0.078
same,promoter activity interaction Z-score,[2]; [13],-0.0229 ± 0.046
same,promoter activity interaction Z-score,[2]; [14],-0.31 ± 0.0043
same,promoter activity interaction Z-score,[2]; [15],-0.471 ± 0.25
same,promoter activity interaction Z-score,[2]; [16],-0.104 ± 0.084
same,promoter activity interaction Z-score,[2]; [17],-0.121 ± 0.023
same,promoter activity interaction Z-score,[2]; [18],0.017 ± 0.027
same,promoter activity interaction Z-score,[2]; [19],0.578 ± 0.33
same,promoter activity interaction Z-score,[2]; [20],-0.163 ± 0.034
same,promoter activity interaction Z-score,[2]; [21],-0.0601 ± 0.12
same,promoter activity interaction Z-score,[2]; [22],-0.264 ± 0.2
same,promoter activity interaction Z-score,[3]; [7],0.269 ± 0.034
same,promoter activity interaction Z-score,[3]; [8],0.352 ± 0.034
same,promoter activity interaction Z-score,[3]; [9],-0.181 ± 0.21
same,promoter activity interaction Z-score,[3]; [10],0.154 ± 0.62
same,promoter activity interaction Z-score,[3]; [11],0.162 ± 0.32
same,promoter activity interaction Z-score,[3]; [12],0.534 ± 0.28
same,promoter activity interaction Z-score,[3]; [13],0.297 ± 0.084
same,promoter activity interaction Z-score,[3]; [14],-0.146 ± 0.43
same,promoter activity interaction Z-score,[3]; [15],-0.707 ± 0.057
same,promoter activity interaction Z-score,[3]; [16],0.0141 ± 0.47
same,promoter activity interaction Z-score,[3]; [17],0.161 ± 0.65
same,promoter activity interaction Z-score,[3]; [18],0.414 ± 0.21
same,promoter activity interaction Z-score,[3]; [19],3.07 ± 0.41
same,promoter activity interaction Z-score,[3]; [20],3.8 ± 2.2
same,promoter activity interaction Z-score,[3]; [21],2.55 ± 1.5
same,promoter activity interaction Z-score,[3]; [22],2.08 ± 5
same,promoter activity interaction Z-score,[4]; [7],0.505 ± 0.043
same,promoter activity interaction Z-score,[4]; [8],0.245 ± 0.25
same,promoter activity interaction Z-score,[4]; [9],0.133 ± 0.36
same,promoter activity interaction Z-score,[4]; [10],0.554 ± 0.71
same,promoter activity interaction Z-score,[4]; [11],0.0622 ± 0.91
same,promoter activity interaction Z-score,[4]; [12],0.483 ± 0.81
same,promoter activity interaction Z-score,[4]; [13],0.389 ± 0.11
same,promoter activity interaction Z-score,[4]; [14],1.15 ± 1.3
same,promoter activity interaction Z-score,[4]; [15],-0.338 ± 0.75
same,promoter activity interaction Z-score,[4]; [16],-0.357 ± 0.2
same,promoter activity interaction Z-score,[4]; [17],0.416 ± 0.18
same,promoter activity interaction Z-score,[4]; [18],1.3 ± 1
same,promoter activity interaction Z-score,[4]; [19],-0.301 ± 0.048
same,promoter activity interaction Z-score,[4]; [20],0.127 ± 0.3
same,promoter activity interaction Z-score,[4]; [21],-0.752 ± 0.35
same,promoter activity interaction Z-score,[4]; [22],-0.158 ± 0.9
same,promoter activity interaction Z-score,[5]; [7],0.228 ± 0.36
same,promoter activity interaction Z-score,[5]; [8],0.2 ± 0.11
same,promoter activity interaction Z-score,[5]; [9],-0.0473 ± 0.12
same,promoter activity interaction Z-score,[5]; [10],0.164 ± 0.072
same,promoter activity interaction Z-score,[5]; [11],-0.175 ± 0.12
same,promoter activity interaction Z-score,[5]; [12],0.188 ± 0.14
same,promoter activity interaction Z-score,[5]; [13],-0.154 ± 0.05
same,promoter activity interaction Z-score,[5]; [14],0.0176 ± 0.14
same,promoter activity interaction Z-score,[5]; [15],-0.307 ± 0.09
same,promoter activity interaction Z-score,[5]; [16],0.119 ± 0.16
same,promoter activity interaction Z-score,[5]; [17],0.0235 ± 0.023
same,promoter activity interaction Z-score,[5]; [18],0.138 ± 0.19
same,promoter activity interaction Z-score,[5]; [19],-0.0128 ± 0.14
same,promoter activity interaction Z-score,[5]; [20],0.0924 ± 0.018
same,promoter activity interaction Z-score,[5]; [21],-0.135 ± 0.043
same,promoter activity interaction Z-score,[5]; [22],0.657 ± 0.49
same,promoter activity interaction Z-score,[6]; [7],-0.233 ± 0.12
same,promoter activity interaction Z-score,[6]; [8],-0.202 ± 0.12
same,promoter activity interaction Z-score,[6]; [9],-0.412 ± 0.27
same,promoter activity interaction Z-score,[6]; [10],-0.149 ± 0.38
same,promoter activity interaction Z-score,[6]; [11],-0.358 ± 0.5
same,promoter activity interaction Z-score,[6]; [12],0.891 ± 0.16
same,promoter activity interaction Z-score,[6]; [13],-0.173 ± 0.68
same,promoter activity interaction Z-score,[6]; [14],0.35 ± 0.7
same,promoter activity interaction Z-score,[6]; [15],-1.79 ± 0.32
same,promoter activity interaction Z-score,[6]; [16],-0.292 ± 0.4
same,promoter activity interaction Z-score,[6]; [17],-0.445 ± 0.36
same,promoter activity interaction Z-score,[6]; [18],0.22 ± 0.3
same,promoter activity interaction Z-score,[6]; [19],-0.204 ± 0.16
same,promoter activity interaction Z-score,[6]; [20],-0.347 ± 0.15
same,promoter activity interaction Z-score,[6]; [21],-0.366 ± 0.71
same,promoter activity interaction Z-score,[6]; [22],-0.266 ± 0.13
